# Cycloheximide cs = counter-screen for Shiga toxin inhibitors: cycloheximide protein synthesis inhibition. cell reporter, cycloheximide protein synthesis inhibition counterscreen. max response, %. actives 12% (n = 300,000). AID 2314; in the data active = max response mostly above about 13%, no sharp cut-off; inactive = mostly below about 14%; also: read at 38.3 µM for the half of the compounds with a filed dose; 0% is about no effect
# Pf growth 96h = P. falciparum growth inhibition at 96 hours | AID 504834 | actives 6.9% (n = 320,000) | P. falciparum luciferase reporter growth, 96 h | Potency, µM (doses to about 28.7 µM), without a hit: at the top dose activity change, negative = inhibition, hits mostly inhibitors; also: potency is read from the fitted curve at half-maximal effect; % is scaled to controls: 0 for no effect and ±100 for the full control effect
#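 Erythrocytes infected with luciferase-expressing P. falciparum were dispensed at 2% hematocrit and 0.05% parasitemia (final), then incubated with compounds 96 hours at 37 C in 5% CO2. Luminescence after detection reagent addition reported growth.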
# SARS PLP yeast = SARS-CoV PLP inhibition in yeast; actives 0.19% (n = 330,000); Potency, µM (top dose mostly 32.9 µM), without a hit: top-dose activity, positive = growth rescue, usual class: activators; S. cerevisiae expressing SARS-CoV PLpro, growth rescue; AID 485353; calls by dose curve; also: potency is read from the fitted curve at half-maximal effect; 0% is about no effect; nearly all actives have a fitted effect of over 55% in size
# Pf growth 48h = P. falciparum growth inhibition at 48 hours (one generation) | actives 5.9% (n = 310,000) | P. falciparum luciferase growth in erythrocytes, 48 h | Potency, µM (series often up to 28.7 µM), inactives show at the top dose activity change, negative = inhibition, usual class: inhibitors | AID 504832; also: potency is read from the fitted curve at half-maximal effect; % is scaled to controls: 0 for no effect and ±100 for the full control effect
#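 Growth was read as firefly luciferase luminescence after a 48 h, 37 C, 5% CO2 exposure of compounds to reporter-bearing P. falciparum cultures (0.1% parasitemia, 2% hematocrit final) in Albumax-supplemented RPMI 1640.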
# AMA1 RON2 block = AMA1-RON2 (P. falciparum) interaction inhibition; Potency, µM (top dose mostly 58.2 µM), for inactives: at the highest dose activity change, negative = inhibition, most hits filed as inhibitors; AlphaScreen AMA1-biotinylated RON2 peptide binding; actives 0.2% (n = 360,000);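 also: potency is read from the fitted curve at half-maximal effect; 0% = vehicle wells and -100% = peptide control; nearly all actives have a fitted effect of over 45% in size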
#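 AMA1 (3D7) with his tag at 25 nM final met compounds first, then biotinylated RON2 peptide at 25 nM; detection used donor plus acceptor beads, 10 µg/mL apiece, read by AlphaScreen after 30 min at room temperature.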
# Shiga toxin inh = blocks Shiga toxin action in Vero cells; Vero cells, Shiga toxin protein synthesis inhibition reporter; inhibition, % at 38.7 µM; actives 9.2% (n = 290,000); AID 2315; in the data active = inhibition mostly above about 28%, no sharp cut-off; inactive = mostly below about 43%; also: 0% is about no effect
# * marks the source's active call; other numbers are inactive results; ? = inconclusive; . = not tested or not shown; [ ] = another dose, or the depositor's remark. Shown are actives, neighbours in structure and some others; about 19% of the full set was active somewhere. Unless noted, calls follow the shape of the dose curve; as a rule, active = well fitted curve in the direction sought with a large enough effect; inconclusive = small, poorly fitted or top-dose-only effect, or another doubt; inactive = no such curve, though single readings can be large; an effect the other way counts as inactive or inconclusive.
SMILES,Cycloheximide cs,Pf growth 96h,SARS PLP yeast,Pf growth 48h,AMA1 RON2 block,Shiga toxin inh
COc1ccc(S(=O)(=O)N2c3ccccc3OCC2C)cc1 (stereo unspecified),-10.3,?,-6.5%,?,-11.2%,4.3
CCOc1ccc2oc(C(=O)NCC(c3ccco3)N(C)C)c(C)c2c1 (stereo unspecified),.,?,2.8%,0.2%,-10.5%,.
Cn1nc(C(=O)NC2CCCC2)c2ccccc2c1=O,.,2.7%,2.0%,9.4%,11.1%,.
O=C(CSCc1ccc(Br)cc1)NC1CC1,22.7,-24.2%,15.3%,?,5.3%,26.5
O=S1(=O)N[C@@H](Cc2ccccc2)COc2cc(Br)ccc21,.,.,1.6%,.,-4.6%,.
COc1cccc(C(=O)Nc2ccc(C(=O)O)cc2)c1,-1.1,?,-0.1%,23.0%,-12.9%,21.5
OC(c1ccc(Cl)cc1)c1ncc(-c2ccccc2F)[nH]1 (stereo unspecified),.,.,.,.,-4.6%,.
C#CCOCCOCCOCCNc1nc(N2CCN(C(=O)[C@H]([C@@H](C)CC)n3cc(CCCN=C(N)N)nn3)CC2)nc(N2CCN(C(=O)[C@H](CCCCN)n3cc(CC(C)O)nn3)CC2)n1 (stereo partly specified),.,?,-1.2%,-25.2%,-3.8%,.
CCCCc1ccccc1NC(=S)NC1CCCC1,1.1,?,6.8%,9.28µM*,40.1%,-7.8
CCCOc1ccccc1OCC(=O)Nc1cc(Cl)ccc1-n1cncn1,.,9.28µM*,0.9%,11.7µM*,-14.1%,.
Cc1ccc(NC(=O)C2COc3ccccc3O2)nc1 (stereo unspecified),39.9*,?,5.4%,.,1.3%,56.2
Cn1c(SCc2ccc(C#N)cc2Cl)nc2ccccc21,39.9*,226.8%,-12.7%,184.4%,3.9%,125.3
O=C(Nc1ccccc1F)c1cc(Cl)sc1Cl,31.2*,23.5%,-2.2%,.,21.2%,71.8*
COc1ccc(S(=O)(=O)N2c3ccccc3OCC2c2ccccc2)cc1 (stereo unspecified),4.2,?,1.0%,13.1µM*,5.5%,-0.7
CCC(=O)Nc1ccc(C(=O)OCc2ccccc2)cc1,39.0*,8.1%,-4.4%,17.1%,4.6%,77.4*
CN(C)c1ccc(-c2nnc(SCC3CCCO3)n2C)cc1 (stereo unspecified),44.2*,-17.4%,-0.5%,43.7%,23.3%,80.3*
CC(=O)Nc1ccc2nc(NC(=O)COc3ccc(C)cc3)sc2c1,11.3,21.1%,-5.7%,2.8%,-8.6%,23.2
COc1cccc(C(=O)/C=C/c2ccc(OCC#N)c(OC)c2)c1,39.5*,?,-4.6%,-25.6%,-5.3%,15.8*
COc1cccc(C(=O)Nc2cc3c(cc2C(C)=O)OCCO3)c1,-1.8,10.4µM*,6.8%,39.8%,3.5%,7.4
CCN(C(=O)COC(=O)/C=C/c1cnc2ccccc2n1)c1ccccc1,7.5,?,-0.7%,-7.0%,3.8%,10.3
Cc1nc2ccc(NC(=S)NC(C)C)cc2nc1C,20.4*,?,2.3%,33.2%,-8.4%,12.3
COC(=O)c1onc(-c2ccccc2)c1C(=O)OC,-1.0,8.9%[5.75 µM],10.4%,13.1%,1.6%,-2.5
O=C(COc1ccc2ccccc2c1)N1CCN(Cc2c[nH]c3ccccc23)CC1,16.9*,3.29µM*,-0.5%,11.7µM*,-28.9%,19.3
Cc1nc(-c2ccccc2)sc1C(=O)O,31.5*,29.6%,-1.0%,54.7%,-1.1%,83.8*
CCOc1cccc(-c2ccc3nncn3c2)c1,.,.,.,.,12.3%,.
SMILES,Cycloheximide cs,Pf growth 96h,SARS PLP yeast,Pf growth 48h,AMA1 RON2 block,Shiga toxin inh
COc1ccc(-c2cc(C(F)(F)F)n3ncc(C(=O)N4CCCCC4c4cccnc4)c3n2)cc1 (stereo unspecified),9.4,-11.8%,0.1%,2.94µM*,-18.2%,23.6
Oc1ccc(Nc2nc(NCC3CCCO3)c3ccccc3n2)cc1 (stereo unspecified),2.4,17.3%,-6.1%,1.65µM*,-15.5%,14.2
Cc1c(C(=O)N2CCOCC2)sc(NC(=O)c2ccc([N+](=O)[O-])cc2)c1C#N,-4.4,28.6%,-10.5%,-17.2%,8.8%,-6.6
CN(C)S(=O)(=O)c1ccc(C(=O)NCCOc2ccc(F)cc2)cc1,42.2*,.,4.2%,105.6%,-7.6%,84.1*
CCOc1ccc(NC(=O)N2CCC(c3nc4ccccc4[nH]3)CC2)cc1,4.0,?,3.1%,23.2%,2.2%,18.4
CCC(C)(C)NC(=O)/C=C/c1cnc2ccccc2n1,72.6*,182.3%,3.6%,268.8%,4.9%,76.9*
NS(=O)(=O)c1ccc(CNC(=O)CCSCCC(=O)NCc2ccc(S(N)(=O)=O)cc2)cc1,-12.1,43.7%,-0.2%,0.0%,-8.8%,8.0
COc1ccc(C(=O)NC(CO)c2nnc(SCc3ccc(Cl)c(Cl)c3)n2C)cc1 (stereo unspecified),-1.3,?,-3.9%,-6.4%,-9.7%,-16.6
CSC1=C(C#N)C(c2ccc(Cl)cc2)C2=C(CC(C)(C)CC2=O)N1 (stereo unspecified),-5.5,17.3%,0.7%,7.38µM*,-0.4%,27.5
Cn1c(NCc2cc(Br)ccc2O)nc2ccccc21,26.9*,27.6%,-7.4%,?,-7.7%,65.9*
O=C(CSc1ncn[nH]1)Nc1ccc(Br)cc1F,25.2*,98.7%,8.3%,53.5%,-4.3%,40.0
COc1cc2cc(C(=O)Nc3ccc4c(c3)OCCO4)[nH]c2cc1OC,47.1*,-12.4%,6.3%,-1.4%,-7.8%,102.6*
CC(C)CN1CCC(=O)N(CCN=[N+]=[N-])CC1,8.0,?,-6.1%,-26.9%,0.3%,3.0
CCc1[nH]nc2c1C(c1ccsc1)C(C#N)=C(N)O2 (stereo unspecified),-2.7,10.4µM*,-40.0%,3.7%,4.9%,1.4
CSc1cccc(NC(=O)c2sc3nc4n(c(=O)c3c2C)CCC4)c1,16.8*,?,7.0%,41.3%,-11.0%,50.1*
Fc1ccc(-n2c(-c3ccco3)nc3nc4ccccc4nc32)cc1,-4.9,?,4.9%,5.6%,2.1%,-11.0
O=C(CSCc1ccccc1Br)Nc1ccccc1,26.6*,?,-5.6%,-15.8%,-6.2%,17.8
O=C(O)c1ccccc1CSc1nnc2c(n1)[nH]c1ccccc12,-2.8,7.9%,-0.7%,-5.1%,119.7%,17.1
Cc1ccc(NC(=O)C2(S(=O)(=O)c3ccc(Cl)cc3)CC2)cc1,-4.2,42.9%,2.8%,6.8%,-6.3%,-9.8
CC(O)c1cccc(NC(=O)CCCc2ccccc2)c1 (stereo unspecified),12.2,37.7%,1.2%,27.7%,-16.0%,48.6*
Cc1ccccc1C(=O)Nc1ccc(S(=O)(=O)N2CCOCC2)cc1,-1.1,15.5%,0.2%,-15.7%,-1.6%,-3.2
CC(C)(C)OC(=O)N1CCC[C@H]1C(=O)NCc1ccc(Cl)cc1Cl,-1.2,?,-2.7%,225.4%,-8.1%,-6.2
CN(C)S(=O)(=O)c1ccc(C(=O)NCc2ccccc2)cc1,-4.3,10.4%,-2.8%,36.2%,-10.2%,-1.4
CC1(C2(O)CC(c3ccccc3)ON2)CCCCC1 (stereo unspecified),17.6,.,5.7%,.,.,14.7
